According to PubChem BioAssay AID1347056 (Sanford-Burnham Center for Chemical Genomics, 2019):
The whole screen tested about 360,000 compounds, of which about 3,600 (1%) were called active.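 The calls were made as follows: active = compounds whose plate-normalised and pattern-corrected inhibition of the luciferase reporter signal at the single screening dose is 50% or more; inactive = the rest.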 What follows is part of a selection rich in actives, with near analogues and random picks from the rest.

assay: inhibitors of TROY-driven NF-kB signaling, primary screen, Q293 LMP1-TROYcd cells, NF-kB luciferase, uHTS (AID 1347056); settings: Q293 LMP1-TROYcd NF-kB luciferase reporter, 4 h; at 10 µM; stronger effect = higher value

| SMILES | inhibition |
| --- | --- |
| COc1cc(C(c2c(O)c3ccccc3oc2=O)c2c(C)n(C)n(-c3ccccc3)c2=O)ccc1O (stereo not given) | -7.22% (inactive) |
| CC(=O)OC1C2(CC3N4C(=O)C5(CO)SSC4(CC31O)C(=O)N5C)OC(C)C(C)(C)C2=O (stereo not given) | 64.8% (active) |
| O=C(CCCn1c(=O)[nH]c2cc(Cl)ccc2c1=O)N1CCC2(CC1)OCCO2 | 7.33% (inactive) |
| Cc1nc2nc(C)c(CCC(=O)N3CCC4(CC3)OCCO4)c(C)n2n1 | 3.18% (inactive) |
| CN1CCC(OC(=O)c2cccc(F)c2)CC1 | -37.5% (inactive) |
| CCOC(=O)c1cccc(C2=C(CNC(=O)c3ccncc3)[C@H]3CC[C@@H](C2)N3Cc2ccccc2)c1 | -20.1% (inactive) |
| CNC(=O)Nc1ccc(C(O)(C(=O)OC)C(F)(F)F)cc1 (stereo not given) | -7.62% (inactive) |
| CCC(C)(O)C(=O)OC1C(=O)OC2CC3C(C)=CC(=O)C(O)C3(C)C3C4(O)OCC23C1C(C)C4O (stereo not given) | 83.5% (active) |
| CCCCCCN=C(CC)c1c(O)n(CCCC)c(=O)[nH]c1=O | 17.9% (inactive) |
| CCn1cc(CN2CCCC(C(=O)c3cccc(C(F)(F)F)c3)C2)cn1 (stereo not given) | 10.1% (inactive) |
| COc1ccc(-n2nnnc2C(c2cccc3ccccc23)N2CCC(n3c(=O)[nH]c4ccccc43)CC2)cc1 (stereo not given) | 27.6% (inactive) |
| CC(C)c1ccc(OCC(=O)N2CCCN(C)CC2)cc1 | -4.27% (inactive) |
| COc1ccc(C(=O)C2CN(C)CC2C(=O)c2ccc(OC)cc2)cc1 (stereo not given) | -76.8% (inactive) |
| Cc1ccc(C2CN(C)CC2C(=O)c2ccc(F)cc2)cc1 (stereo not given) | 57.6% (active) |
| CC(=O)Nc1ccccc1C(=O)OCC(=O)c1cccc2ccccc12 | -7.86% (inactive) |
| CCOC(=O)c1c(N)n(Cc2ccccc2)c2nc3ccccc3nc12 | 51.6% (active) |
| Cc1ccc(C)c(NC2=NCCCS2)c1 | 1.74% (inactive) |
| COc1cccc(-c2nc3ccc(N4CCN(C)CC4)cc3[nH]2)c1 | 79.8% (active) |

| SMILES | inhibition |
| --- | --- |
| NCCc1c[nH]c2ccc(O)cc12 | 13% (inactive) |
| CC1CCC(N(C)C2CCN(C)CC2)CC1 (stereo not given) | 18.6% (inactive) |
| O=c1[nH]c2ccccc2n1C1CCN(C(c2ccccc2)c2nnnn2Cc2ccccc2)CC1 (stereo not given) | 18.3% (inactive) |
| CCN1c2nc3c(C)cccn3c(=O)c2CC2(C(=O)N(C)C(=O)N(C)C2=O)C1C (stereo not given) | -6.84% (inactive) |
| Cn1cc(C(=O)OCC(=O)N2CCCC2)c2ccccc21 | 8.39% (inactive) |
| O=c1[nH]c2ccccc2n1C1CCN(C(c2ccnc3ccccc23)c2nnnn2Cc2ccccc2)CC1 (stereo not given) | 73.9% (active) |
| COc1ccc(-c2nn(CCC#N)cc2C(=O)O)cc1 | -1.21% (inactive) |
| CN(C)CC1Oc2ccccc2OC1(O)c1ccccc1 (stereo not given) | 1.73% (inactive) |
| CCCCCCCCCCCCn1ccc(=N)cc1 | 64% (active) |
| CCOC(=O)[C@]12Cc3ccccc3[C@H]1N(C1CCCCC1)C(=O)c1cc(OC)ccc12 | 36.6% (inactive) |
| COc1cc(Cn2c(N)c(C(=O)NCc3ccco3)c3nc4ccccc4nc32)cc(OC)c1OC | 13.5% (inactive) |
| CCOC(=O)C1SC2(C(F)(F)C(F)F)CC1(O)c1c(c(OC)c3occc3c1OC)O2 (stereo not given) | -1.26% (inactive) |
| CC(=O)Nc1ccc(C(=O)C(Cc2ccccc2)N(C)C)cc1 (stereo not given) | 0.62% (inactive) |
| O=C(Nc1cccc2ccccc12)N1CCC2(CC1)OCCO2 | 38.5% (inactive) |
| Cc1ccc(OC(=O)N(C)C[C@@H]2OCc3cnnn3CCCC(=O)N([C@H](C)CO)C[C@@H]2C)cc1 | 0.42% (inactive) |
| CCOC(=O)C(O)(c1ccc(N)c(OC)c1)C(F)(F)F (stereo not given) | 7.19% (inactive) |
| CNCC(O)c1cc(F)c(OCc2ccccc2)c(OCc2ccccc2)c1F (stereo not given) | 8.14% (inactive) |
